This is a sample that favours compounds with a hit; in the whole collection about 2.2% have one here.
PvdQ inh = P. aeruginosa PvdQ acylase inhibition; purified PvdQ acylase, fluorescence plate reader; inhibition, % at 10 µM; 340,000 compounds, 0.063% hits; in the data active = inhibition above about 30%, passing the limit was not always enough; inconclusive = no clear call, values can overlap the other calls
PGC1a acetyl inh = modulators of PGC1a acetylation; inhibition, % at 15.6 µM; AID 651687; U2OS PGC1a acetylation, AlphaScreen anti-acetyl-lysine; with virally co-expressed GCN5 acetyltransferase; 350,000 compounds, 0.17% hits;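 active = every replicate shows inhibition of at least 40%; inconclusive = mean inhibition at least 40% but some replicate below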
DENV2 CPE rescue = DENV2-induced cell death inhibition; DENV2-infected cells, cytopathic effect rescue, plate reader; CPE inhibition, % at 9.99 µM; 350,000 compounds, 1.7% hits; AID 651640; in the data active = CPE inhibition above about 20%, passing the limit was not always enough; inconclusive = no clear call, values can overlap the other calls; tested in BHK-21 cells
miR122 inh = blocks miR-122 activity in Huh7 sensor cells; 340,000 compounds, 0.3% hits; Huh7 miR-122 Renilla luciferase sensor, 48 h; neutral wells = 0, positive control = 100; activation (reporter increase), % at 12.5 µM;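 active = mean replicate activation score at least 90 and every replicate individually at or above 90; inconclusive = only one of the two criteria met; inactive = neither criterion met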;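 note: higher luciferase means less miR-122 activity so hits act as miR-122 inhibitors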
C2C12 statin = suppression of simvastatin myotoxicity | C2C12 myotubes + simvastatin, ATP luminescence, 48 h; scaled: DMSO 0, geranylgeraniol control 100 | rescue of ATP level, % at 7.49 µM | 330,000 compounds, 0.78% hits;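 active = mean ATP rescue above about 67%, or every replicate alone reaching that limit, limit read from the data, passing the limit was not always enough; inconclusive = no clear call, values can overlap the other calls; inactive = mean under the limit and some replicate under it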;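 note: myotubes were challenged with 10 µM simvastatin during compound exposure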
Large screens that a line does not name were inactive; [ ] = dose if it differs, or a comment.

O=C(Cc1ccccc1)N1C[C@H]2[C@@H](c3ccccc31)[C@@H](CO)N2C(=O)C1CCCCC1	miR122 inh 200[16.7 µM] (no result: PvdQ inh)
Cc1c(NC(=O)c2ccc([N+](=O)[O-])o2)cccc1-c1nc2ncccc2o1	C2C12 statin 106.5
O=C(c1ccoc1)N1CCCC(N2CCN(c3cccc(C(F)(F)F)c3)CC2)C1 (centres undefined)	none (no result: C2C12 statin)
COc1ccc(S(=O)(=O)Nc2cccc3c2O[C@@H](CN(C)C(=O)Nc2ccc4c(c2)OCO4)[C@@H](C)CN([C@H](C)CO)C3=O)cc1	DENV2 CPE rescue 21 (no result: PvdQ inh, C2C12 statin)
COc1ccc(CN(C)C[C@H]2OCCCC[C@@H](C)Oc3ccc(NC(=O)Cc4ccccc4)cc3C(=O)N([C@@H](C)CO)C[C@@H]2C)cc1	DENV2 CPE rescue inconclusive (no result: PvdQ inh, C2C12 statin)
C[C@@H]1CCCCO[C@H](CN(C)S(=O)(=O)c2ccc(Cl)cc2)[C@H](C)CN([C@@H](C)CO)C(=O)c2cc(NC(=O)Nc3ccc4c(c3)OCO4)ccc2O1	DENV2 CPE rescue 34 (no result: PvdQ inh, C2C12 statin)
C[C@@H]1CCCCO[C@H](CN(C)C(=O)c2ccccc2)[C@@H](C)CN([C@@H](C)CO)C(=O)c2cc(NC(=O)Nc3ccc4c(c3)OCO4)ccc2O1	DENV2 CPE rescue 22 (no result: PvdQ inh, C2C12 statin)
O=C(c1ccccc1)N1CC[C@@H]2[C@H]1c1cc(C#CC3CCCCC3)ccc1N[C@@H]2CO	DENV2 CPE rescue 52 (no result: PvdQ inh, miR122 inh, C2C12 statin)
CCn1cc(S(=O)(=O)CC(=O)Nc2ccc(C)cc2)c2ccccc21	miR122 inh 98 (no result: DENV2 CPE rescue)
C[C@H](NC(=O)C[C@@H]1C[C@H]2c3cc(NC(=O)NC4CCCC4)ccc3O[C@H]2[C@H](CO)O1)c1ccccc1	DENV2 CPE rescue 27 (no result: PvdQ inh)
CCOC(=O)N1CCN(C(=O)c2ccc3c(=O)n(Cc4ccc(Cl)cc4)c(=S)[nH]c3c2)CC1	C2C12 statin 82 (no result: DENV2 CPE rescue)
Nc1nnc(CC(=O)N/N=C/c2ccccc2OCc2ccc(F)cc2)s1	PGC1a acetyl inh 61 (no result: PvdQ inh, C2C12 statin)
N#Cc1ccccc1CSc1nc(N2CCCCC2)nc(N2CCCCC2)n1	C2C12 statin 117 (no result: DENV2 CPE rescue)
C[C@H](CO)N1C[C@H](C)[C@@H](CN(C)Cc2ccccc2)Oc2ccc(NC(=O)Cc3cn(C)c4ccccc34)cc2CC1=O	none (no result: PvdQ inh, PGC1a acetyl inh)
CCOC(=O)/C=c1\s/c(=C\c2c(OCC)ccc3ccccc23)c(=O)n1CC(=O)NCC1CCCO1 (centres undefined)	none (no result: DENV2 CPE rescue, C2C12 statin)
C[C@H]1CN([C@@H](C)CO)C(=O)c2cc(NC(=O)Nc3ccc(C(F)(F)F)cc3)ccc2O[C@@H]1CN(C)S(=O)(=O)c1cn(C)cn1	none (no result: PvdQ inh)
O=C(Cc1ccccc1)N1C[C@H]2[C@@H](c3ccccc31)[C@H](CO)N2C(=O)C1CCCCC1	none (no result: PvdQ inh)
N#Cc1ccccc1	DENV2 CPE rescue 30
O=C(NCc1nnc(SCC(=O)N2CCN(c3ccccc3)CC2)o1)c1ccccc1	none (no result: PGC1a acetyl inh, miR122 inh)
COC(=O)[C@H](Cc1ccccc1)NCCCn1cnc(C(=O)Nc2ccc(C)c(C)c2)n1	none
CCn1c2ccccc2c2cc(/C(C)=N/O)ccc21	none (no result: DENV2 CPE rescue)
COC(=O)N1C(=O)[C@](c2ccsc2)(C(C)C)N1C(=O)OC	DENV2 CPE rescue 48
CC(=O)N[C@H]1CC[C@@H](CCNC(=O)C2CC2)O[C@H]1CO	none (no result: PvdQ inh)
COCC(=O)N1CC(=O)N2[C@H](CO)[C@H](c3ccc(C#Cc4cccc(OC)c4)cc3)[C@@H]2C1	DENV2 CPE rescue 40 (no result: PvdQ inh, miR122 inh, C2C12 statin)
CN1C(=O)c2cc(NS(C)(=O)=O)ccc2OC[C@H]2O[C@@H](CC(=O)Nc3cccc(F)c3)CC[C@@H]21	none (no result: PvdQ inh)
Cc1noc(C)c1NC(=O)Nc1ccc2c(c1)C(=O)N(C)[C@H]1CC[C@H](CC(=O)N(C)C)O[C@H]1CO2	none (no result: PvdQ inh)
C[C@H]1CN([C@@H](C)CO)S(=O)(=O)c2ccc(/C=C/c3ccccc3)cc2O[C@@H]1CN(C)C(=O)Nc1ccc(F)cc1	none (no result: PvdQ inh)
O=[N+]([O-])c1cccnc1Sc1ccc(Cl)cc1	PvdQ inh 47 (no result: miR122 inh)
CO[C@H]1CN(C)C(=O)c2cc(NC(=O)C3CCC3)ccc2OC[C@@H](C)N(C(=O)NC(C)C)C[C@@H]1C	none (no result: PvdQ inh, miR122 inh)
COCC(=O)N(C)C[C@H]1Oc2cc(C#Cc3ccccc3)ccc2S(=O)(=O)N([C@H](C)CO)C[C@@H]1C	none (no result: PvdQ inh)
COc1ccccc1NC(=O)N1C[C@@H]2[C@H](c3ccccc31)[C@@H](CO)N2C(C)=O	DENV2 CPE rescue 44 (no result: PvdQ inh)
COCCNC(=O)C[C@H]1C[C@@H]2c3cc(NC(=O)c4ccc5c(c4)OCO5)ccc3O[C@@H]2[C@H](CO)O1	none (no result: PvdQ inh)
